# High-throughput results: PubChem, several laboratories
# In the library only some 1.7% were active in any assay of this set; here they are far more common.
# CHT block: inhibitors of human choline transporter CHT | hit rate 0.86% among 310,000 | CHT-expressing cells, membrane potential dye, choline response; hits give low values | B-score at 10 µM;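 active = B-score over 3 SD under the library average, and starting fluorescence ratio not unusually high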;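 note: choline stimulus applied at its EC90 after an EC20 pre-addition; B-score computed on integrated fluorescence ratio after choline addition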
# Target sequence (Q9GZV3 whole entry, looked up): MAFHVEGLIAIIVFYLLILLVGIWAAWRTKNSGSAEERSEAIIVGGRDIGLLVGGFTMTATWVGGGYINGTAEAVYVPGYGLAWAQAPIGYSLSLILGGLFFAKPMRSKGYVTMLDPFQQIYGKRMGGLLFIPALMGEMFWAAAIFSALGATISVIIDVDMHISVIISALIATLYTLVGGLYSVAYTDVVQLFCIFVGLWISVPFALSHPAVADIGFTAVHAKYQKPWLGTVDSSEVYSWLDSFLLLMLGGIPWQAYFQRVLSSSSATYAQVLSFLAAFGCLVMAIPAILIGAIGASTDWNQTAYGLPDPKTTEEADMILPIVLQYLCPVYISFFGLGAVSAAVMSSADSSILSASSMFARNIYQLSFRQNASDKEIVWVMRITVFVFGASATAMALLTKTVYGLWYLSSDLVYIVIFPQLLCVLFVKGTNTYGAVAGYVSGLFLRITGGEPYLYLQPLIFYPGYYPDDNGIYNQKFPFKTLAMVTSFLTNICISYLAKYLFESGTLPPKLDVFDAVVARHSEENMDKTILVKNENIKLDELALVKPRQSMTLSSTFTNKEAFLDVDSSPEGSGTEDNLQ
# CHT PAM: human CHT allosteric activation. Q9GZV3. CHT-expressing cells, membrane potential dye, choline EC20; hits give high values; LV-AA mutant CHT in HEK293 cells. B-score at 10 µM. hit rate 0.49% among 310,000;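 active = initial fluorescence not abnormally high and integrated response B-score, plate-corrected, over 3 SD above library mean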
# TAG inh: inhibitors of triacylglycerol accumulation. H9c2 cells, Nile Red lipid (TAG) fluorescence; cells loaded with 200 µM oleic acid. inhibition, % at 12.5 µM. hit rate 0.66% among 230,000. AID 651582;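 active = pattern-corrected inhibition of lipid staining of at least 50% with the nuclear-stain viability signal not falling by more than 50%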
# MIN6 prolif: induces beta-cell replication in MIN6 cells | hit rate 0.29% among 330,000 | MIN6 cells proliferation, ATPlite luminescence, 48 h; cells starved in 0.2% serum; 100% = growth in 10% serum | proliferation, % at 10 µM | AID 2380;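 active = compounds whose signal lies at least 3.5 SD above the mean of all wells on their plate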
# H9c2 TAG conf: confirmation of triacylglycerol accumulation inhibitors; shares compounds with TAG inh; H9c2 lipid accumulation, Nile Red fluorescence; cells loaded with 200 µM oleic acid; inhibition, % at 12.5 µM; hit rate 71% among 990; AID 651629;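 active = mean inhibition across replicates of 40% or more; inactive = mean inhibition below 40%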
# Numbers stand for hits; i = inactive; nt = no result given.
SMILES,CHT block,CHT PAM,TAG inh,MIN6 prolif,H9c2 TAG conf
COC(=O)[C@@]1(Cc2ccccc2)[C@H]2C(=O)N(Cc3ccccc3)C(=O)[C@H]2[C@H]2CN=C(SCc3ccc(Cl)cc3)N21,nt,nt,51.1,nt,70.9
CCC1(O)CC2CN(CCc3c([nH]c4ccccc34)C(C(=O)OC)(c3cc4c(cc3OC)N(C=O)C3C(O)(C(=O)OC)C(OC(C)=O)C5(CC)C=CCN6CCC43C65)C2)C1 (centres undefined),nt,nt,51.6,nt,56.9
COc1ccc(-c2nc(CN3CCC(C(=O)NC4CC4)CC3)c(C)o2)cc1OC,i,i,nt,i,nt
COc1cc2c(c(OC)c1OC)-c1ccc(OC)c(=O)cc1C(NC(=O)c1ccccc1)CC2 (centres undefined),nt,nt,55,nt,69
CN1CCc2c(sc(NC(=O)c3ccco3)c2C(N)=O)C1,i,i,i,i,nt
O=C(NCC(c1ccco1)N1CCN(c2ccc(F)cc2)CC1)C(=O)NC1CCCC1 (centres undefined),i,i,i,i,nt
Cc1cccc(NC(=O)N2CCCc3ccccc32)c1C,i,i,i,i,nt
COc1ccccc1CN1CC(C(=O)NCCCCc2ccccn2)CCC1=O (centres undefined),nt,nt,i,nt,nt
N=c1c(C(=O)NCc2ccc(F)cc2)cc2c(=O)n3ccccc3nc2n1CC1CCCO1 (centres undefined),i,i,51,i,i
Cc1ccc(-c2nn(-c3ccccc3)cc2CSC(=N)N)cc1,i,i,53.5,i,108.7
Cc1ccc(CN2CCSc3ccc(C(=O)NCCCN4CCN(C)CC4)cc32)cc1,i,i,nt,i,nt
CCN(CC)CCNc1nc2cc(OC)c(OC)cc2c2nc(-c3ccccc3)nn12,i,i,63.7,i,46.2
CCN(CC)S(=O)(=O)c1ccc(N2CCCCC2)c(NC(=O)C2=COCCO2)c1,i,i,i,i,nt
CC(C)(C)c1cc(NCc2ccccn2)n2ncc(-c3ccc(Cl)cc3)c2n1,i,i,52,i,44
CCOC(=O)c1c(C)[nH]c(C(=O)OCC(=O)NCCc2ccc(OCC)c(OCC)c2)c1C,i,i,57,i,63
CC(C)N(Cc1ccccc1)C(=O)C1CCCN(c2ncnc3c2nc2n3CCCCC2)C1 (centres undefined),i,i,nt,i,nt
Cc1cc(C)n2nc(C)c(Br)c2n1,i,i,i,i,nt
CCOC(=O)c1c(CN2CCNCC2)nc2ccc(Cl)cc2c1-c1ccccc1,nt,nt,70,nt,78
CNC(=S)NN=C(C)CCCC(C)=NNC(=S)NC,nt,nt,70.7,nt,95.0
COc1cc2c(c(OC)c1OC)-c1ccc(SC)c(=O)cc1C(NC=O)CC2 (centres undefined),nt,nt,69,nt,47
O=C(CSc1ccc(-c2cccc([N+](=O)[O-])c2)nn1)N1CCCC1,i,i,60.5,i,i
CCN(CC(=O)Nc1ccc2c(c1)OCCO2)C(=O)COc1ccc(C)cc1,i,i,i,i,nt
CCCNC(=O)C1(C)CCN(Cc2ccc(C)c3ccccc23)C1 (centres undefined),nt,nt,i,nt,nt
CC1CCN(c2oc(Cc3cccc4ccccc34)nc2C#N)CC1,i,i,nt,i,nt
Cn1c(-c2ccccc2)c(C(=O)CCl)c2ccccc21,nt,nt,i,nt,nt
SMILES,CHT block,CHT PAM,TAG inh,MIN6 prolif,H9c2 TAG conf
Cc1cc(NC(=O)c2sccc2C)n(-c2nc3ccccc3[nH]2)n1,i,i,64,i,59
CCOC(=O)Nc1ccc2c(c1)C(=NNC(=S)NC)c1ccccc1-2,nt,nt,57.7,nt,69.8
N#CC1(Nc2cccc(Cl)c2)CCCC1,nt,nt,i,nt,nt
CCOC(=O)N1CCC(N2Cc3cccc(C(=O)Nc4ccc(CC)cc4)c3C2=O)CC1,i,i,69.6,i,i
CC1(/[N+]([O-])=C/c2ccccc2F)CCCCC1=O (centres undefined),i,i,i,i,nt
COc1ccc(/C=C\C(=O)c2c(O)ccc3c(C)cc(=O)oc23)cc1OC,i,i,i,i,nt
CN1CCN(c2ccc(-c3cccc(NC(=O)COc4ccc(Cl)cc4Cl)c3)nn2)CC1,i,i,i,i,nt
CCOc1ccccc1NC(=O)C(CC(C)C)NC(=O)C1CCCCC1 (centres undefined),i,i,50.5,i,i
C=CCn1c(SCc2c(C)noc2C)nc2cc(C(=O)O)ccc2c1=O,i,i,i,i,nt
O=C(NC1CCCC1)C(c1ccncc1)N(Cc1ccccc1)C(=O)Cc1cccs1 (centres undefined),i,i,nt,i,nt
